Screens deposited in PubChem by several laboratories.
BoNT F protease: BoNT/F light chain protease inhibitors, primary screen, biochemical, flow cytometry, MLPCN library | Multiplex microsphere protease cleavage assay | inhibition, % at 10 µM | 360,000 tested, 0.22% active | AID 588497, 2011; in the data active = inhibition above about 35%, passing the limit was not always enough; inconclusive = no clear call, values can overlap the other calls; also: plate controls were buffer without enzyme for full effect and enzyme alone for no effect
Anthrax LF prot: Bacillus anthracis LF protease inhibitors, primary screen, biochemical, multiplex microsphere, MLPCN library. multiplex microsphere protease cleavage assay. inhibition, % at 10 µM. 360,000 tested, 0.12% active; also: plate controls were buffer without enzyme for full effect and enzyme alone for no effect
GDH-TPI inh: GDH-TPI coupling enzyme inhibitors, primary screen, artefact control for M. tuberculosis FBA inhibitor project, biochemical, absorbance, full deck. GDH-TPI coupled enzyme counterscreen, NADH absorbance. inhibition, % at 4.8 µM. 360,000 tested, 1.2% active; in the data active = inhibition above about 30%;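 also: 0% = DMSO wells and 100% = wells lacking the enzyme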
Mtb FBA inh: Mtb FBA enzyme inhibitors, primary screen, biochemical, fluorescence, strain H37Rv; purified M. tuberculosis FBA, fluorescence read-out; 360,000 tested, 2.3% active; inhibition, % at 1 µM; in the data active = inhibition above about 27%;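 also: 0% = vehicle and 100% = reference inhibitor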
Target sequence (P9WQA3 whole entry, looked up): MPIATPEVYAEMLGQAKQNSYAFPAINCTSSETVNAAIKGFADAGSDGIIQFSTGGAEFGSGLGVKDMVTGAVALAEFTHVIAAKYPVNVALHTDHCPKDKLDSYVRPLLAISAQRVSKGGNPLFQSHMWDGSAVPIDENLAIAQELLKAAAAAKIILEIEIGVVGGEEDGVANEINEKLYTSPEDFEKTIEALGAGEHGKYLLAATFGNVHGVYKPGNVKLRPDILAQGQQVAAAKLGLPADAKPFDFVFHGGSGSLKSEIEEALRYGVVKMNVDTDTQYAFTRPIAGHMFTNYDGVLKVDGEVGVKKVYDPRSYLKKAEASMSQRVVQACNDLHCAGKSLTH
BoNT A protease: BoNT/A light chain protease inhibitors, primary screen, biochemical, flow cytometry, MLPCN library; inhibition, % at 10 µM; Botulinum neurotoxin type A light chain protease (Clostridium botulinum A str. ATCC 3502); multiplex microsphere protease substrate cleavage; AID 588499, 2011; 360,000 tested, 0.17% active; also: plate controls were buffer without enzyme for full effect and enzyme alone for no effect
Bead autofluor: compound fluorescence in toxin protease inhibitor counterscreen | 360,000 tested, 3.1% active | AID 624483 | fluorescence intensity (test concentration not listed) | compound autofluorescence counterscreen, microsphere flow cytometry; active compounds read high; in the data active = fluorescence intensity above about 16000; inconclusive = no clear call, values can overlap the other calls
* = called active by the depositor; ? = inconclusive; / = no result given; + = active, no number. Only some compounds are listed: those with a hit (about 6.7% of all), similar ones and a draw of the others. Rule as the data show it, unless noted: active = inhibition above about 30%; inconclusive = no clear call, values can overlap the other calls; inactive = below that.

SMILES	BoNT F protease	Anthrax LF prot	GDH-TPI inh	Mtb FBA inh	BoNT A protease	Bead autofluor
Cc1noc(C)c1C(=O)OCC(=O)c1c[nH]c2ccccc12	21.9	53.2*	10.9	-3.4	47.2*	14479
CCOc1ccc(CCN2C(=O)C3C4C=CC(C4)C3C2=O)cc1OCC (stereo not drawn)	-7.4	1.2	13.9	2.7	-0.3	4380
CCn1c(O)c(/C=N/NC(=O)c2ccccc2)c(=O)[nH]c1=S	-9.9	-2.7	32.4*	8.1	-1.2	5292
Cc1ccccc1NC(=S)N1CCC(C(=O)c2ccc(F)cc2)CC1	-10.5	-7.1	3.2	-1.1	-1.1	6285
CN1C(C(=O)NCc2cccc(C(F)(F)F)c2)CC2Cn3c(nc4ccccc43)C21 (stereo not drawn)	4.8	-10.0	-0.4	2.2	0.1	2868
C/C(=N\NP(=S)(c1ccccc1)c1ccccc1)c1ccc(O)cc1O	4.8	-0.2	32.5*	-3.0	2.4	3641
COc1ccc(C2/C=C\CN(S(=O)(=O)c3ccc(C)cc3)CC(=O)N2Cc2ccc(F)cc2)cc1 (stereo not drawn)	-3.9	3.6	9.5	0.0	0.4	4105
COc1ccc(-n2c(=O)cc(N3CCN(c4ccccc4OC)CC3)[nH]c2=O)cc1	1.5	-2.2	4.3	0.0	0.4	9718
CCOc1ccc(C(=O)NCC(=O)OCC(=O)N2C(C)CCCC2C)cc1 (stereo not drawn)	6.5	3.5	6.2	2.3	0.0	3160
Cc1ccc(C)c(C(=O)CN2C(=O)CCC2=O)c1	-15.6	-3.2	-2.5	8.0	0.1	2191
CCOc1ccc(/C=N/NC(=O)c2cc3c(OC)cc(OC)c(OC)c3[nH]2)cc1	-11.9	-10.8	33.5*	0.7	-2.6	3399
CCOC(=O)c1c(C)n(Cc2ccccc2)c2ccc(O)cc12	-5.0	-4.3	3.4	2.1	0.0	3195
CCOC(=O)c1cnc(-n2cc(C)cn2)nc1NCc1ccc2c(c1)OCO2	-2.4	-0.3	-1.3	0.3	?	21542*
COc1ccccc1NC(=O)CN1CCN(CC(=O)Nc2ccc(OCc3ccccc3)cc2)CC1	-2.1	-5.5	10.0	4.2	-0.4	3801
COC(=O)c1cccc(S(=O)(=O)N(Cc2ccco2)Cc2cc3cc(OC)ccc3[nH]c2=O)c1	-7.5	-4.6	0.3	3.8	-0.9	6287
Cc1ccc(C)c(NC(=O)c2ccc(N(C)S(C)(=O)=O)cc2)c1	4.9	-10.7	-10.5	-0.6	3.9	20420*
O=C(CSc1ccc(-c2ccc(F)cc2)nn1)NCc1ccco1	-4.9	2.4	-3.4	-2.1	-0.6	9284
CC(=O)c1ccc(NC(=O)Nc2ncn(Cc3cccc(C)c3)n2)cc1	-7.6	-1.6	3.4	2.0	-1.5	9957
Cc1ccc(NC(=O)C(C)N2C(=O)C3CC=C(Cl)CC3C2=O)cc1 (stereo not drawn)	-8.3	-0.4	-0.4	3.4	-0.8	6424
NS(=O)(=O)c1ccc(NC(=O)/C=C/c2ccc3c(c2)OCO3)cc1	-0.2	0.8	36.1*	22.2	-0.4	2233
CCOC(=O)c1cc(-c2ccccc2)nc2nc(N(CC)CC)sc12	4.3	-0.3	10.4	65.2*	-1.3	3270
[O-][N+]1=c2ccc(Nc3ccccc3)cc2=NC12CCCCC2	-14.8	-7.9	29.0	-4.8	-1.4	16589*
Nc1ccc2nc(-c3cccnc3)[nH]c2c1	5.5	-1.4	20.9	3.7	0.1	2327
CCN(CC)S(=O)(=O)c1ccc(Cl)nc1	-0.9	-1.9	8.1	63.3*	-0.2	4412
Cc1ccc(CSc2nc3ncccc3[nH]2)cc1	-2.7	-0.6	0.9	-0.1	-0.1	2482
SMILES	BoNT F protease	Anthrax LF prot	GDH-TPI inh	Mtb FBA inh	BoNT A protease	Bead autofluor
CCn1cc(C(=O)NCCN(C)CCc2ccccc2)c(=O)c2cc(S(=O)(=O)N(C)C)ccc21	-2.8	-2.2	4.5	-1.2	-1.1	22712*
O=C(/C=C/c1ccc2c(c1)OCO2)c1ccc(O)cc1O	-6.0	-4.8	40.0*	-10.3	0.0	3661
O=C(NC1CCCCC1)c1cc([N+](=O)[O-])ccc1N1CCCCC1	-2.4	-5.2	4.7	-0.5	-1.4	23223*
O=C(CCS(=O)(=O)Cc1ccc(Cl)cc1)NCCCN1CCOCC1	-0.8	-1.3	4.4	2.5	-0.4	23981*
O=C(NC1CCCc2ccccc21)C1CCN(S(=O)(=O)c2ccccc2)CC1 (stereo not drawn)	0.9	-2.8	-3.7	4.5	1.1	10345
Cc1ccc(N2C(=O)CS(=O)(=O)CC2=O)cc1	-1.1	0.7	3.8	2.1	0.6	4517
CC1CCCCN1Cc1ccc(-c2nnn(CC(=O)NC3CCCCC3)n2)cc1 (stereo not drawn)	-13.6	-2.6	62.1*	-10.2	0.2	4267
CCC(Sc1nc2ccccc2c(=O)n1CCN1CCOCC1)C(=O)NCc1cccnc1 (stereo not drawn)	4.6	-10.8	3.4	0.4	0.4	9881
NNC(=O)c1ccc2nc(-c3ccc(Br)cc3)cn2c1	-4.2	-7.3	1.9	10.6	-0.5	4347
O=C(/C=C/c1ccco1)Nc1ccc2c(c1)OCO2	-13.3	-5.2	32.9*	-6.2	-0.5	3887
CCOC(=O)c1sc(NC(=O)c2ccc(C)s2)cc1C	-40.7	1.4	43.0*	5.7	-1.5	4901
CCn1c(CNC(=O)c2cccs2)nnc1SCC(=O)NCCc1ccccc1	1.0	-1.7	-3.5	-0.8	?	24231*
Brc1ccc(OCc2nc(-c3ccccn3)n[nH]2)cc1	-14.3	-1.9	3.8	-0.1	-1.8	2233
C=CCn1c(SCc2csc(C)n2)nc2sc3c(c2c1=O)CCCCC3	3.2	-5.5	3.9	-0.4	2.0	21298*
CCC(=O)Nc1cc(C(=O)OCC(=O)c2ccccc2Cl)ccc1C	-4.1	-1.5	-7.0	2.1	-1.4	20188*
CCOC(=O)C(Cc1c[nH]c2ccccc12)NC(=O)c1ccco1 (stereo not drawn)	?	2.0	2.2	3.4	-0.9	5428
CC(=O)OCc1c(C(F)(F)F)nn(C)c1Oc1cccc(C(F)(F)F)c1	1.1	-1.3	10.9	-2.5	-0.5	16385*
Cc1ccc(S(=O)(=O)Nc2ccc(Nc3ccccc3)cc2)cc1	-3.5	-5.4	18.6	-1.5	-1.4	3582
Fc1cccc(CO/N=C/c2c(-c3ccccc3)nc3ccc(Cl)cn23)c1	-3.7	-0.3	3.9	0.0	-1.0	16783*
COC(=O)Nc1ccc(S(=O)(=O)N2CCCc3ccccc32)cc1	-2.1	-1.4	10.1	-1.5	-1.4	16570*
CC(=O)N1CCOc2ccc(S(=O)(=O)Nc3cccc(C)n3)cc21	-1.3	-0.3	4.3	3.1	0.4	5301
